Reference: PubChem BioAssay (NCI)
About 83,000 compounds went through this panel and 20% of them were active in at least one assay; those are over-represented in the sample as a whole.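 Values shown are percent growth following 48 h exposure of cells in 96-well plates to a single concentration of compound; below 10 was considered active.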 A number with no mark means an inactive call. Calls of active or inactive are those of the source.

Tests used:
Test in all cases: NCI-60 one-dose screen, 48 h (100 = growth as untreated, 0 = no growth, -100 = all killed)
Conditions in all cases: 10 µM unless noted
[1] = system: HT29 colon
[2] = system: SNB-75 CNS
[3] = system: SNB-19 CNS
[4] = system: U251 CNS
[5] = system: PC-3 prostate
[6] = system: SK-MEL-5 melanoma
[7] = system: UACC-62 melanoma
[8] = system: LOX IMVI melanoma
[9] = system: SK-MEL-28 melanoma
[10] = system: SK-MEL-2 melanoma
[11] = system: EKVX NSCLC
[12] = system: SN12C renal
[13] = system: UO-31 renal
[14] = system: TK-10 renal
[15] = system: ACHN renal
[16] = system: CAKI-1 renal
[17] = system: CCRF-CEM leukemia
[18] = system: MOLT-4 leukemia
[19] = system: A498 renal

| SMILES | growth [1] | growth [2] | growth [3] [%] | growth [4] [%] | growth [5] | growth [6] | growth [7] | growth [8] | growth [9] | growth [10] | growth [11] [%] | growth [12] | growth [13] | growth [14] | growth [15] | growth [16] | growth [17] | growth [18] | growth [19] |
| --- | --- | --- | --- | --- | --- | --- | --- | --- | --- | --- | --- | --- | --- | --- | --- | --- | --- | --- | --- |
| C=C1C(=O)O[C@H]2[C@H]1CC/C(COC(=O)NCc1c[nH]c3ccc(F)cc13)=C\CC[C@@]1(C)O[C@@H]21 | -50.2% (active) | 26.4% | 39.5 | 18.7 | 32% | -14.9% (active) | -75.1% (active) | -83.4% (active) | -62.5% (active) | 28.6% | 10.6 | -64.4% (active) | -99.5% (active) | -15.1% (active) | -84.1% (active) | -87.3% (active) | -8.32% (active) | 3.81% (active) | – |
| O=C(O)c1ccc2c(c1)C(=O)N(Cc1ccccc1)C2=O | 99.9% | 94.2% | 95.1 | 92.7 | 96.2% | 99.7% | 97.9% | 95.7% | 110% | – | 99.8 | 98.2% | 83% | 91.1% | 99.9% | 99.3% | 92.6% | 98.5% | 85.4% |
| COc1ccc(/C=C/c2nc(Nc3cccc(NC(C)=O)c3)c3ccccc3n2)cc1 | 85% | 90.5% | 92.4 | – | 90% | 87.5% | 44.2% | 59.3% | 104% | 91.9% | 94.3 | 89.1% | 68.3% | 92.7% | 78.3% | 67.4% | 82.5% | 87% | 9.66% (active) |
| CCN1Cc2nc3sc(C)c(C)c3c(=O)n2C=C1C | 22.1% | 88% | 49.4 | 24.3 | -6.34% (active) | 78.7% | 46.9% | 53.5% | 67.3% | 91.9% | 59.8 | 57.1% | 34.4% | 87.5% | 65.3% | 61.6% | – | -3.45% (active) | 108% |
| COc1cc(/C=C/C(=O)c2nc3cc(F)ccc3nc2C)cc(OC)c1OC | 68.5% | 89.9% | 77.9 | 36.7 | 68.1% | 81% | 62.2% | 20.8% | 61.3% | 64.6% | 201 | 66.1% | 61.1% | 103% | 87.3% | 106% | -4.9% (active) | -18.6% (active) | 98% |
| OC(c1ccc(F)c(C(F)(F)F)c1)c1cnccc1NC1CCCCC1 (stereo not drawn) | 14.3% | 68.7% | 82.9 | 63.5 | 58.7% | 49.4% | 71.2% | 69.7% | 84.8% | 89.6% | 69.3 | 65.3% | 49.6% | 71.1% | 81.9% | 64.3% | 57.2% | 56% | 59.6% |
| COc1cc2c(-c3cc4c(cc3CNCCc3ccc5c(c3)OCO5)OCO4)cccc2c(OC)c1O | 92% | 44.9% | 87.4 | 75.1 | 60.9% | – | 79.1% | 72.8% | 97.6% | 92.9% | 77.4 | 78.8% | 45.5% | 102% | 79.2% | 54.9% | 79.5% | 56.5% | – |
| CNC(=O)c1cccc(Cn2nc(C)c(NC(=O)c3ccc(COc4ccc(C(F)(F)F)cc4C)cc3)c2C)c1 | 44.4% | 82.2% | 46.8 | 44.4 | 40.1% | -16.8% (active) | 57% | 58% | 63.9% | 48.9% | 34 | 56.6% | 47.3% | 55.5% | 47.2% | 47% | 54.4% | 18% | – |
| N/C(=N\C(N)=N\c1nc2ccccc2s1)c1cnccn1 | 24.1% | 35.8% | 37.4 | 35.1 | 31.1% | -48.5% (active) | -20.8% (active) | 15.1% | 21.6% | 3% (active) | 48 | 36.7% | -12.9% (active) | 37.9% | 26.2% | 15.5% | 14.6% | 8.63% (active) | – |
| O=C(Nc1ccc(F)cc1)Nc1ccc(NC(=O)c2cc(Cl)nc3ccccc23)cc1 | 65.3% | 67.2% | 49.7 | 62.8 | 59.4% | – | 72% | 55% | 77.7% | 90.3% | 89.2 | 73.6% | 83.1% | 83.5% | 102% | 78.5% | 41.9% | 64.2% | – |
| CN1CCN(CCNc2nccc(-c3c(-c4cccc(O)c4)nc4sccn34)n2)S1(=O)=O | 43.9% | 54.2% | 115 | – | 68.5% | 33% | 3.85% (active) | 23.8% | 15% | -24.9% (active) | 99.1 | 70.3% | 56.2% | 94.1% | 37.4% | 61.8% | 76.7% | – | 119% |
| COc1cc2nc(-c3ccc(C(F)(F)F)cc3)cc(OCCCN3CCCC3)c2cc1OC | 20.9% | -19% (active) | 67.5 | – | 41.7% | -18.2% (active) | -25% (active) | -53.1% (active) | 71.9% | 49.3% | 65 | – | 31.5% | 100% | 39.1% | -7.36% (active) | 38.5% | 46.2% | – |
